Measurements as given in PubChem BioAssay.
The source made the active and inactive calls.

How the values were obtained:
[1] = tested on: Human papillomavirus type 1a protein E7 (residues 44-93); assay: HPV1a E7 fragment binders on microarrays, primary screen, biochemical, small-molecule microarray, residues 44-93, 635 nm fluorescence (AID 1108); conditions: small-molecule microarray binding, fluorescence 635 nm; higher = more signal;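 also: E7 fragment applied at 1 µg/mL in TBST for 1 h at 4 C; score combines spot fluorescence with its signal to noise ratio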
[2] = modulators of HCV replicon luciferase signal, primary screen, HCV replication inhibitor project, Huh7 cells, luciferase reporter (AID 1109); conditions: 48 h, higher = more signal;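 also: huh7 hepatoma cells harbouring a luciferase neomycin HCV replicon reporter; luciferase luminescence as measure of HCV replicon replication; test concentration not given here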
[3] = biological target: Left-right determination factor 2 (Homo sapiens) (UniProt O00292); assay: LEFTY2 binders on small-molecule microarrays, primary screen, biochemical, small-molecule microarray, 635 nm fluorescence scan (AID 1110); conditions: LEFTY2 binding, higher = more signal
[4] = biological target: Calmodulin-1 (Homo sapiens) (UniProt P0DP23); assay: CALM1 binders on microarrays, EGTA buffer, profiling panel, biochemical, small-molecule microarray, Cy5-labelled CALM1 (AID 1111); conditions: Cy5-CALM1 binding fluorescence, higher = more signal;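 also: labelled calmodulin applied in Tris saline Tween buffer holding calcium plus EGTA and DTT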
[5] = biological target: Calmodulin-1 (Homo sapiens) (UniProt P0DP23); assay: calcium-bound CALM1 binders on microarrays, profiling panel, artefact control for SMM control-protein annotation, biochemical, small-molecule microarray, Cy5-labelled CALM1, plus calcium (AID 1112); conditions: Cy5-CALM1 binding fluorescence, higher = more signal;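 also: score merges spot fluorescence with signal to noise from triplicate slides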
[6] = small-molecule microarray binders of probe aWnt5a, primary screen, biochemical, biotinylated probe, 635/667 nm fluorescence (AID 1113); conditions: higher = more signal;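 also: score merges 667 nm fluorescence intensity with signal-to-noise per printed feature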
[7] = small-molecule microarray binders of probe aShh, primary screen, biochemical, biotinylated probe, 635/667 nm fluorescence (AID 1114); conditions: higher = more signal;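 also: probe is biotin-labelled aShh protein from a stem cell growth factor screen; measures binding of labelled protein to compounds printed on the slide; score merges feature fluorescence at 667 nm with signal-to-noise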
[8] = small-molecule microarray binders of probe aNog, primary screen, biochemical, biotinylated probe, 635/667 nm fluorescence (AID 1115); conditions: higher = more signal;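 also: probe is biotinylated aNog protein used at 0.15 µg/mL for 1 h at 4 C; z-score combines 667 nm fluorescence of each spot with its signal to noise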
[9] = biological target: Torsin-1A-interacting protein 1 (Homo sapiens) (UniProt Q5JTV8); assay: LAP1 binders from COS7 cell lysate, primary screen, small-molecule microarray, 635/667 nm fluorescence (AID 1116); conditions: COS7-hLAP1 lysate binding, 635 nm fluorescence, higher = more signal
[10] = biological target: Alpha-bungarotoxin (Bungarus multicinctus) (UniProt P60615); assay: alpha-bungarotoxin binders on microarray, profiling panel, artefact control for SMM control protein annotation, biochemical, small-molecule microarray, Alexa647 label, 635/667 nm fluorescence (AID 1117); conditions: alpha-BTX-A647 binding fluorescence, higher = more signal
[11] = biological target: Albumin (Bos taurus) (UniProt P02769); assay: bovine serum albumin binders on microarray, profiling panel, artefact control for SMM control protein annotation, biochemical, small-molecule microarray, Alexa647 label, 635/667 nm fluorescence (AID 1118); conditions: BSA-A647 binding, fluorescence 635 nm, higher = more signal;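 also: score merges 667 nm emission intensity and signal-to-noise per printed compound spot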
[12] = small-molecule microarray binders of probe aXIP, primary screen, biochemical, NeuroSMM set, 635/667 nm fluorescence (AID 1119); conditions: higher = more signal, called active from +8 up or from −8 down;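 also: probe is the protein aXip251-270 applied at 1 µg/mL to compound-printed slides; binding of probe to printed compounds measured as 667 nm fluorescence plus signal to noise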
[13] = small-molecule binders of probe aNOTCH3, primary screen, biochemical, small-molecule microarray, 635/667 nm fluorescence (AID 1120); conditions: higher = more signal;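 also: probe is a biotin-tagged antibody raised against NOTCH3 rather than NOTCH3 protein; score merges spot fluorescence near 667 nm with spot signal to noise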
[14] = small-molecule binders of probe aNOTCH2, primary screen, biochemical, small-molecule microarray, 635/667 nm fluorescence (AID 1121); conditions: higher = more signal;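 also: score merges feature fluorescence read at 667 nm with its signal to noise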
[15] = biological target: Carbonic anhydrase 2 (Homo sapiens) (UniProt P00918); assay: CAII small-molecule binders, profiling panel, biochemical, small-molecule microarray, Alexa647-labelled CAII (AID 1122); conditions: CAII-A647 binding fluorescence, higher = more signal
[16] = COS7 lysate on small-molecule microarray, probe aHis, 635 nm (AID 1123); conditions: COS7 cell lysate, fluorescence, higher = more signal;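 also: z-score combines 667nm fluorescence intensity with signal-to-noise per printed compound spot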
[17] = compound binding in COS7 lysate, probe aLAP1, primary screen, cell lysate, small-molecule microarray (AID 1124); conditions: probe aLAP1, fluorescence, higher = more signal;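 also: lysate comes from COS7 cells expressing LAP1 and is applied at 0.3 µg/mL; score merges spot fluorescence near 667 nm with signal-to-noise over triplicate slides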
[18] = tested on: Sam68 (KHDRBS1); assay: Sam68 small-molecule binders, primary screen, biochemical, small-molecule microarray, 635 nm fluorescence (AID 1125); conditions: small-molecule microarray binding, higher = more signal;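 also: score merges 667 nm channel intensity with signal to noise over triplicate slides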
[19] = tested on: Chordin-like protein 2 (CHRDL2); assay: CHRDL2 small-molecule binders, primary screen, biochemical, small-molecule microarray, 635 nm fluorescence (AID 1126); conditions: small-molecule microarray binding, fluorescence 635 nm; higher = more signal;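 also: printed compound slides probed with Chrdl2 protein at 4 µg/mL for 1 h at 4 C; score merges 667 nm emission intensity with signal to noise over three replicate slides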
[20] = biological target: Concanavalin-A (Canavalia ensiformis) (UniProt P02866); assay: ConA small-molecule binders, primary screen, artefact control for SMM control protein annotation, biochemical, small-molecule microarray, Alexa647 label, 635 nm (AID 1127); conditions: ConA-A647 binding fluorescence, higher = more signal;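 also: z combines 667 nm emission intensity with signal-to-noise across three replicate slides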
Chain of Concanavalin-A (Canavalia ensiformis) (P02866 whole entry, looked up): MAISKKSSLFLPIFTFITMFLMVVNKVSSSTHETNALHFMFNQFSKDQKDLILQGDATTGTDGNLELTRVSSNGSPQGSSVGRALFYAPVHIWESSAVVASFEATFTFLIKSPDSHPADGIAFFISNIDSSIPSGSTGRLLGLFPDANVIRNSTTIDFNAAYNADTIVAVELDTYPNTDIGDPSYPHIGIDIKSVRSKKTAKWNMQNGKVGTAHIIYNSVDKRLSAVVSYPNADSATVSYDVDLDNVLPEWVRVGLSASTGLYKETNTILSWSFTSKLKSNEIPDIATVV

Chain of Albumin (Bos taurus) (P02769 whole entry, looked up): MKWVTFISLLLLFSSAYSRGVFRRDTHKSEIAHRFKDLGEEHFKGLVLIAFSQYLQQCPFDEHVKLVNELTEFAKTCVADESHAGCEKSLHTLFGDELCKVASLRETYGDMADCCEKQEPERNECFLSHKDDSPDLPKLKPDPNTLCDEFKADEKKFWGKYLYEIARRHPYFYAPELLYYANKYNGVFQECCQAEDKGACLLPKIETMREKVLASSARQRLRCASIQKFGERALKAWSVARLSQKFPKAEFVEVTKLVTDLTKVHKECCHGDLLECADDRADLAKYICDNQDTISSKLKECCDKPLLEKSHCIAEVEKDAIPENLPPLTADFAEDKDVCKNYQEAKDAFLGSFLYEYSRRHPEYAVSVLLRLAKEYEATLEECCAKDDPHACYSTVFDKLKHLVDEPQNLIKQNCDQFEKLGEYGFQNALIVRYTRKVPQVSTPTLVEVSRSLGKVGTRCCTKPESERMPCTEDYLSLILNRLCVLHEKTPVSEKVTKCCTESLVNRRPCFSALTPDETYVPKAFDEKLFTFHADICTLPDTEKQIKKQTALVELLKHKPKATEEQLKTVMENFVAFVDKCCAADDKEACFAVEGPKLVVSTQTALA
Chain of Alpha-bungarotoxin (Bungarus multicinctus) (P60615 whole entry, looked up): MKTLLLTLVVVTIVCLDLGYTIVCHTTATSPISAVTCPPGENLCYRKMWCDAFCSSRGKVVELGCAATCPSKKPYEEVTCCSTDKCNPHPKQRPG
Chain of Torsin-1A-interacting protein 1 (Homo sapiens) (Q5JTV8 whole entry, looked up): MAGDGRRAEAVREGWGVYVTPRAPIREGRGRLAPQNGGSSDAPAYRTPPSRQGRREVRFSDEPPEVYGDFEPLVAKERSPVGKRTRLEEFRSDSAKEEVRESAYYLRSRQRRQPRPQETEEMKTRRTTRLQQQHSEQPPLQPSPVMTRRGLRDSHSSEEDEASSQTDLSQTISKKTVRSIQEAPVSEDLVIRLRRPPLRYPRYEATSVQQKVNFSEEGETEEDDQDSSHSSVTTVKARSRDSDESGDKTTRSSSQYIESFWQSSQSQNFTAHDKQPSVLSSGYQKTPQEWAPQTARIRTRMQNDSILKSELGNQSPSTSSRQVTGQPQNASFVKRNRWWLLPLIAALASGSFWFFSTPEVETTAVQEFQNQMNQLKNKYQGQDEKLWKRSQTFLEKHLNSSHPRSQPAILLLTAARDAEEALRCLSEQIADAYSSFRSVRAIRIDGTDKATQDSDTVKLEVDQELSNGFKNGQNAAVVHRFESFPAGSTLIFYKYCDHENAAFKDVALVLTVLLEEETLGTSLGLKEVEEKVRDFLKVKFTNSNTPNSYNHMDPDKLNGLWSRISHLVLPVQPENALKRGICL
Chain of Left-right determination factor 2 (Homo sapiens) (O00292 whole entry, looked up): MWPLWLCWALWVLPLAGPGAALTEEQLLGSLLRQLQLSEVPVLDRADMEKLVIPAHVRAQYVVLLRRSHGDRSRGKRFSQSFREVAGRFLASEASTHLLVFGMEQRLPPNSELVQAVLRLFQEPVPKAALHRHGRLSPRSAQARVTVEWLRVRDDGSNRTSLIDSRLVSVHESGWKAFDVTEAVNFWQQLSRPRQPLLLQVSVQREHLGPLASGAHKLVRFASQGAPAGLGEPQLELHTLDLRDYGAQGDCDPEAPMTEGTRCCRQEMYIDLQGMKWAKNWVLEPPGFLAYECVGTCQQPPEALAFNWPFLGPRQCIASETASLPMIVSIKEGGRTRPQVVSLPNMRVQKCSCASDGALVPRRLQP

Row | SMILES | composite z-score [1] | z-score [2] | composite z-score [3] | composite z-score [4] | composite z-score [5] | composite z-score [6] | composite z-score [7] | composite z-score [8] | composite z-score [9] | composite z-score [10] | composite z-score [11] | composite Z-score [12] | composite z-score [13] | composite z-score [14] | composite z-score [15] | composite z-score [16] | composite z-score [17] | composite z-score [18] | composite z-score [19] | composite z-score [20]
1 | COCCOC(=O)N1C(=O)[C@@]2(c3cc(C#CCC(C(=O)OC)C(=O)OC)ccc31)[C@H](c1ccc(OCCO)cc1)N1[C@H](c3ccccc3)[C@H](c3ccccc3)OC(=O)[C@H]1[C@@H]2C(=O)N1CCCCCCC1 | 1.21 | -0.735 | 1.13 | 2.57 | 1.53 | 0.816 | 2.6 | 3.08 | 3.22 | 2.32 | 0.256 | 2.32 (inactive) | 1.77 | 0.597 | 0.604 | 3.41 | 0.986 | 1.3 | 1.3 | 1.1
2 | C=CCOC(=O)[C@@H]1[C@H]2C(=O)O[C@H](c3ccccc3)[C@H](c3ccccc3)N2[C@H](c2ccc(OCCOC(=O)[C@H]3C[C@H]4C(=O)NCC(=O)N4[C@H]3c3ccc(O)cc3)cc2)[C@@]12C(=O)Nc1ccc(I)cc12 | 0.222 | -2.09 | 0.606 | 0.342 | -0.103 | -0.0758 | -0.294 | 0.036 | 1.27 | 1.74 | -1.07 | 0.683 (inactive) | -0.0711 | -0.117 | 0.323 | 1.94 | -0.159 | 1.29 | 0.826 | 1.16
3 | Cc1ccc(S[C@]2(C(=O)NCC(F)(F)F)CC(=O)N(C3CCCCC3)[C@@H]2c2ccc(CO)cc2)cc1 | 0.82 | -0.759 | -0.431 | 1.26 | 0.27 | -0.1 | 0.0875 | -0.546 | -0.163 | 0.28 | 0.344 | 0.399 (inactive) | -0.161 | -0.11 | 0.702 | 2 | 0.298 | 0.626 | -0.339 | -0.123
4 | CN1C(=O)C2C=CC(C(O)c3ccc(-c4ccccc4)s3)N(Nc3ccccc3)C2C1=O (stereo not given) | 0.965 | -0.593 | 0.0874 | 1.41 | 0.186 | -0.0103 | 0.296 | 1.49 | 1.07 | 2 | 0.945 | 0.498 (inactive) | 0.403 | 0.135 | 0.714 | 1.94 | 0.32 | 1.24 | -0.121 | 1.15
5 | C=CC(CO)NC(=O)OCC1c2ccccc2-c2ccccc21 (stereo not given) | 0.0077 | -0.479 | 0.407 | -0.0914 | -0.885 | 0.048 | -0.426 | -0.208 | -0.141 | 0.252 | -0.335 | 0.314 (inactive) | 0.0242 | -0.108 | -0.192 | 0.121 | -0.0184 | 0.0668 | 0.566 | 0.47
6 | CC=CC(O)C1C=CC2C(=O)N(C)C(=O)C2N1NC(=O)OC(C)(C)C (stereo not given) | -1.08 | 0.381 | 0.478 | 0.127 | -0.516 | -0.101 | -0.206 | -0.135 | 0.512 | 0.277 | 1.03 | 0.397 (inactive) | 0.0687 | -0.173 | 0.774 | 0.439 | 0.826 | -0.0008 | 0.204 | 0.0815
7 | COc1ccccc1CN1C(=O)c2ccccc2[C@](Cc2ccccc2I)(C(=O)NCCCN(C)C)[C@@H]1c1ccc(CO)cc1 | 1.35 | -3.5 | -0.371 | -0.167 | -0.272 | 0.134 | 0.215 | 1.44 | 0.549 | 0.812 | 0.0893 | -0.105 (inactive) | -0.243 | -0.181 | 0.475 | 1.86 | 2.08 | 1.3 | 0.176 | 1.11
8 | COC(=O)[C@@]1(Cc2ccccc2CN=[N+]=[N-])COC(c2ccc(OCCCO)cc2)=N1 | -0.273 | -0.221 | -2.75 | -0.759 | 0.0354 | -0.292 | 1.69 | 0.199 | 0.202 | 3.02 | 0.426 | 0.978 (inactive) | -0.425 | -0.0959 | 0.0365 | 2.27 | -0.365 | 0.424 | -2.4 | -1.38
9 | C=CC[C@@]1(C(=O)O)N=C(c2ccc(OCCCO)cc2)O[C@@H]1c1ccccc1CN=[N+]=[N-] | 0.895 | -1.99 | 0.461 | 1.83 | 0.608 | 0.115 | -0.0119 | 0.0139 | 0.976 | 0.974 | 0.557 | -0.632 (inactive) | 0.0991 | -0.147 | 0.596 | 1.9 | 0.0424 | 0.826 | 0.439 | 1.05
10 | O=C1c2ccccc2[C@@]2(Cc3ccccc3N(Cc3ccccc3)C2=O)[C@H](c2ccc(CO)cc2)N1Cc1ccccc1 | 0.145 | -0.173 | -1.09 | -0.73 | 0.242 | -0.236 | -0.153 | -0.36 | -0.516 | -0.114 | -0.819 | 0.225 (inactive) | -0.132 | -0.125 | 0.19 | -0.137 | 0.407 | -0.42 | -0.845 | -0.571
11 | CCOC(=O)C[C@H]1[C@H](OC(=O)Cc2ccc3c(c2)OCO3)[C@@H](NC(=O)c2ccccc2)c2cc(OCCCO)ccc2N1C(=O)Cc1ccc(OC)cc1 | 0.334 | -1.53 | -0.113 | 1.04 | 0.188 | -0.0545 | -0.0626 | -0.196 | 0.435 | 0.774 | 0.521 | -0.751 (inactive) | -0.116 | -0.0974 | 0.544 | 1.04 | -0.0337 | 0.683 | -0.302 | 0.808
12 | C=CCC(OC(C)=O)[C@@H]1[C@@H](N(Cc2ccc(-c3cccc(C(F)(F)F)c3)o2)C(=O)Cc2ccc(OC)cc2)c2cc(OCCCO)ccc2N1C(=O)c1ccc2ccccc2n1 (stereo not given in full) | -0.551 | 0.185 | -0.323 | -0.698 | -0.605 | -0.0017 | -0.0904 | 0.227 | -0.366 | -0.362 | -0.739 | -0.117 (inactive) | -0.0311 | -0.0956 | -0.165 | 0.516 | -0.136 | -1.29 | 0.763 | -0.388
